# Values joined by “and” are separate entries in the source; they are usually repeats but may differ in a detail not shown here. Identical values can stand only once. Among all 110,000 compounds or so, about 190 (0.17%) were called active. The sample holds actives, similar compounds and a random draw of the others, so the mix is not that of the screen. Cut-off read from the data, not from the text of the source: active = inhibition above about 50%; inactive = the rest. Entries with a potency or affinity are not part of this list. Some compounds were tested as several samples or in several runs, with calls that do not always agree.
# Target: Dual specificity protein phosphatase 6 (Rattus norvegicus) (UniProt Q64346)
# Sequence (Q64346 whole entry, looked up): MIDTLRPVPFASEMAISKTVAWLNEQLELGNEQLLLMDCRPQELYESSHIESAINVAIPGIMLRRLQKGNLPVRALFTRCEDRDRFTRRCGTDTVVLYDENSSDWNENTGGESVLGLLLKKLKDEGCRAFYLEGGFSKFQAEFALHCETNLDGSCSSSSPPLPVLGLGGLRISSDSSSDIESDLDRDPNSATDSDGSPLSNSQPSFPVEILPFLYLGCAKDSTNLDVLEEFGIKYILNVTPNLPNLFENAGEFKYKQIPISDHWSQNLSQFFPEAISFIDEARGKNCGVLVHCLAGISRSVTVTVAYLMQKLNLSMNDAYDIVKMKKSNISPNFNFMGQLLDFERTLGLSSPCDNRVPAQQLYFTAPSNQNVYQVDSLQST
# Test: MKP-3 phosphatase inhibitors, primary screen, biochemical, rat enzyme, in vitro (AID 425);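 note: plate controls were vehicle for no effect and reference inhibitor for full effect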
# Settings: recombinant MKP-3 phosphatase activity, fluorescence; at 20 µM; stronger effect = higher value
row,SMILES,inhibition
1,Cc1ccc(-c2csc3nnc(SCC(=O)Nc4nsc(-c5ccccc5)n4)n23)cc1,-3.1% (inactive)
2,O=C(COc1ccc(Cl)cc1)Nc1ncccn1,-2.2% (inactive)
3,COc1cccc(C2/C(=C(\O)c3c(C)nc4c(C)cccn34)C(=O)C(=O)N2CCCN(C)C)c1 (configuration not stated),-2.7% (inactive)
4,CCc1c(C)c2ccc(OCc3ccccc3)c(C)c2oc1=O,3.5% (inactive)
5,COC(=O)C1=C(C)NC(=O)NC1c1ccc(OCCO)c(OC)c1 (configuration not stated),4.3% (inactive)
6,Cc1ccccc1-n1c(O)c(C=C2C=CC=N2)c(=O)[nH]c1=S,45.4% (inactive)
7,O=C(O)c1cc(-c2ccc(/C=N/Nc3ccc([N+](=O)[O-])cn3)o2)ccc1Cl,7.3% (inactive)
8,O=C1c2ccc(-c3nc4ccccc4c(=O)o3)cc2C(=O)N1c1ccc(I)cc1,-0.1% (inactive)
9,COC(=O)c1ccccc1NC(=O)c1ccccc1C,0.2% (inactive)
10,COC(=O)C(C(=O)OC)C1=C/C(=N/S(=O)(=O)c2ccc(C)cc2)c2ccccc2C1=O,1.7% (inactive)
11,COc1ccc(S(=O)(=O)Nc2cccc([N+](=O)[O-])c2C)cc1,-0.4% (inactive)
12,O=C(Nc1cccc2c1CCCC2)c1ccc(Br)cc1,2.6% (inactive)
13,O=C(CCCCC(=O)NCc1cccs1)NCc1cccs1,-5.6% (inactive)
14,Cc1cc([N+](=O)[O-])ccc1NCc1ccco1,0.4% (inactive)
15,CCc1ccc(N2C(=O)/C(=C/c3ccc(I)o3)C(=O)NC2=S)cc1,104% (active)
16,CC(C)c1ccc(NC2=NS(=O)(=O)c3cc([N+](=O)[O-])ccc32)cc1,2.8% (inactive)
17,C/C(=N\NC(=O)C1(C)CC1(Br)Br)c1ccc(Br)s1 (configuration not stated),0.4% (inactive)
18,COc1ccc(/C=C/C(=O)Nc2ccc(C)c([N+](=O)[O-])c2)cc1OC,-0.5% (inactive)
19,O=C1C=CC(=NS(=O)(=O)c2ccc(Cl)c([N+](=O)[O-])c2)C=C1,10.8% (inactive)
20,O=[N+]([O-])c1cccc2c1NC(c1ccccc1F)C1CC=CC21 (configuration not stated),2.2% (inactive)
21,COc1cc(/C=C2\SC(NC(C)=O)=NC2=O)cc(Br)c1OC,3.2% (inactive)
22,CCOC(=O)C1=C(C)N=c2s/c(=C\c3ccc(OCC)cc3)c(=O)n2C1c1ccccc1 (configuration not stated),2.8% (inactive)
23,CC(=O)C(C(C)=O)C1=C(Cl)C(=O)C(=O)c2ccccc21,71% (active)
24,O=C1/C(=C/c2ccco2)N2CCC1CC2,-0.8% (inactive)
25,Cc1cc(-c2ccccc2)nc2cc(C(=O)Nc3ccc(Cl)cc3)nn12,3.4% (inactive)
26,COc1ccc(/C=C2\NC(=O)c3ccccc3C2=O)cc1,121% (active)

row,SMILES,inhibition
1,N#CC1=C(N)N(c2ccccc2)C(c2ccco2)C1(C#N)C#N (configuration not stated),-9.8% (inactive)
2,NC(=S)n1[nH]c(-c2ccccc2)c(N=Nc2ccc(C(=O)O)cc2)c1=O,-0.5% (inactive)
3,O=C1NC(=O)N(c2ccccc2F)C(=O)/C1=C/c1ccc(OCc2cccc(C(=O)O)c2)cc1,0.8% (inactive)
4,C=CCN1C(=O)/C(=C/c2ccc(Cl)cc2)C(=O)NC1=S,1.8% (inactive)
5,Cc1ccc(C)n1-c1cc(C(=O)O)ccc1Cl,101% (active)
6,O=C(NCC1CCCO1)c1cc2nc(-c3ccc(F)cc3)cc(C(F)(F)F)n2n1 (configuration not stated),2.8% (inactive)
7,CCOC(=O)c1c2c(n(C)c1CNC(C)C)C(=O)C(=O)c1ccc(Br)cc1-2,117% (active)
8,Cc1ccc(-c2nc(NC(=O)CSc3nnc4scc(-c5ccccc5)n34)ns2)cc1,12.3% (inactive)
9,COC(=O)c1cc(C(=O)NC2CCCCCC2)cc([N+](=O)[O-])c1,-3.5% (inactive)
10,CCOc1ccc(N(CC(=O)NCc2ccc(OC)cc2)S(=O)(=O)c2ccc(Br)cc2)cc1,-0.5% (inactive)
11,COc1ccc(C2NC(=O)NC(C)=C2C(=O)Nc2ccccc2C)cc1OC (configuration not stated),-0.4% (inactive)
12,O=C(Nc1cccc(NC(=O)c2cccnc2)c1)c1cccnc1,5.6% (inactive)
13,CCOC(=O)C1=C(C)NC2=C(C(=O)CCC2)C1c1ccc(OCc2cccc(F)c2)c(OC)c1 (configuration not stated),2.1% (inactive)
14,CCOC(=O)CSc1nnc(Cn2nnc(-c3ccccc3)n2)n1C,0.9% (inactive)
15,O=C(Cc1ccccc1)Nc1cc(C(=O)O)cc(C(=O)O)c1,0.2% (inactive)
16,O=C1c2ccccc2-c2onc3ccc(NCc4ccco4)c1c23,-14.4% (inactive)
17,COc1ccc2c(c1OC)CN(C)CCc1cc3c(cc1C(O)C2)OCO3 (configuration not stated),-15.6% (inactive)
18,Cc1cc(Cl)ccc1OCCCC(=O)NC1CCN(C)CC1,-4.9% (inactive)
19,COc1ccc(/C=C2/SC(=O)N(CC(=O)Nc3ccc(F)c(Cl)c3)C2=O)cc1OC,1.4% (inactive)
20,CCOc1ccc2nc(SC3CC(=O)N(c4ccccc4C)C3=O)sc2c1 (configuration not stated),0.7% (inactive)
21,O=C(O)c1ccc(NC2=C(N3CCCCC3)C(=O)c3ccccc3C2=O)cc1,1.7% (inactive)
22,O=C(COc1ccc(=O)n(-c2ccccc2)n1)Nc1ccccc1,1.2% (inactive)
23,COc1ccc(NC(=O)CN(c2ccc(C)cc2)S(=O)(=O)c2ccc(SC)cc2)cc1OC,0.5% (inactive)
24,Cc1ccc(S(=O)(=O)N2CCN(Cc3ccccc3[N+](=O)[O-])CC2)cc1,3.5% (inactive)
25,CCC(=O)N1c2ccc(S(=O)(=O)CCC(=O)N3CCn4c3nc3ccccc34)cc2CC1C (configuration not stated),6.1% (inactive)
26,Cc1cccc(N2CCN(C(=O)c3ccc(Cl)c(Cl)c3)CC2)c1C,3.8% (inactive)

row,SMILES,inhibition
1,Oc1c(Br)cc(Br)cc1C=Nc1ccc(Cl)c2cccnc12,98.2% (active)
2,O=C(Nc1ccc(Cl)c(-c2nc3ccccc3[nH]2)c1)c1cc2ccccc2o1,5% (inactive)
3,CC(=O)Nc1ccc(S(=O)(=O)NC(CC(=O)O)c2ccc(OC(C)C)cc2)cc1 (configuration not stated),7.9% (inactive)
4,O=C(CN1C(=O)S/C(=C/c2ccccc2F)C1=O)Nc1ccccc1C(=O)O,6.5% (inactive)
5,COc1ccc(-n2c(C)cc(C)nc2=O)cc1,-1.5% (inactive)
6,CSc1nc(NCCOCCO)c2sc3nc(-c4ccco4)c4c(c3c2n1)CCC4,-0.3% (inactive)
7,O=C1NN(c2ccccc2)C(=O)/C1=C/c1ccc(-c2ccc(F)cc2)o1,-3.3% (inactive)
8,Cc1cc(N)ccc1-n1c(C)ccc1C,-1.5% (inactive)
9,COc1ccc(OC)c(/C=c2\sc3nc(-c4cccs4)nn3c2=O)c1,0.4% (inactive)
10,CN1C(=O)NC(=O)/C(=C/c2ccc(-c3ccc([N+](=O)[O-])cc3Cl)o2)C1=O,12% (inactive)
11,COc1ccc(OC)c(CN2C(=O)c3ccccc3C2C(=O)NCc2cccnc2)c1 (configuration not stated),-10.2% (inactive)
12,COc1cc(Br)c(/C=C2/SC(=S)NC2=O)cc1OC,-0.6% (inactive)
13,O=C(Nc1nncs1)c1cc(-c2ccccc2Cl)nc2ccccc12,1.9% (inactive)
14,CC(=O)C(C(C)=O)C1=CC(=O)C(=O)c2ccccc21,91.6% (active)
15,O=S(=O)(c1cc(Cl)cc(Cl)c1O)c1cc(Cl)cc(Cl)c1O,-3.1% (inactive)
16,Cc1cccc(-c2nnc(SCc3nc4ccccc4[nH]3)n2Cc2ccco2)c1,-6.8% (inactive)
17,CC(=O)Nc1ccc(NC2=C(Cl)C(=O)c3ccccc3C2=O)cc1,3.8% (inactive)
18,c1ccc2c(-n3cnnn3)cccc2c1,-8.8% (inactive)
19,O=C1C(=O)c2ccccc2C(O)=C1[N+](=O)[O-],106% (active)
20,O=C1C(=O)c2ccccc2C(Cl)=C1Cl,23% (inactive)
21,COc1ccc(CNS(=O)(=O)c2ccc([N+](=O)[O-])cc2)cc1,-4% (inactive)
22,CCn1nc(NC(=O)c2ccncc2)c2cc3cc(C)ccc3nc21,-13.2% (inactive)
23,Cc1ccn2c(-c3csc(Nc4cccc(O)c4)n3)c(C)nc2c1,2.7% (inactive)
24,Cc1ccc(C(=O)Nc2ccccc2C(=O)N2CC(C)OC(C)C2)cc1 (configuration not stated),1.8% (inactive)
25,CCN1CCN(CCCNC(=O)Cn2cc3c(n2)CCCC3)CC1,-12% (inactive)
26,CN=CC1=C(O)c2ccccc2C1=O,-0.6% (inactive)

row,SMILES,inhibition
1,CC(=O)c1ccc(NC(=O)c2ccc3c(c2)OCCO3)cc1,-4.6% (inactive)
2,O=C1c2ccccc2-c2onc3ccc(Cl)c1c23,13.1% (inactive)
3,O=C(Nc1ccc(Br)cc1)N1CCCCCCC1,-0.5% (inactive)
4,CC(=O)Nc1ccc(C(=O)NCc2ccccn2)cc1,1.3% (inactive)
5,CC(=O)N1CCC(C(=O)Nc2ccccc2)(N(Cc2ccccc2)C(=O)c2cccnc2)CC1,-4.2% (inactive)
6,CCOC(=O)c1sc2ncn(C(C)C(=O)OC)c(=O)c2c1C (configuration not stated),-14.1% (inactive)
7,COc1ccc(C2SC(C)C(=O)N2c2ccc(C)cc2)cc1 (configuration not stated),-0.4% (inactive)
8,COc1ccc(S(=O)(=O)/N=C2\C=C(Br)C(=O)c3ccccc32)cc1,97.9% (active)
9,COc1cc2cc(=O)n(Cc3ccccc3)c(C)c2cc1OC,70.3% (active)
10,Cc1ccccc1NC(=O)CCCN1C(=O)/C(=C/c2cccc3c2OCO3)SC1=S,4.3% (inactive)
11,CCSc1nc(-c2cccs2)nc2c1c(=O)n(C)c(=O)n2C,-4.4% (inactive)
12,Oc1oc(-c2ccccc2)nc1C=Nc1ccc(Cl)c2cccnc12,3.9% (inactive)
13,CC(C)N(Cc1nc(-c2ccccc2)no1)C(=O)Cc1ccccc1,-1.5% (inactive)
14,Cc1cc(N2CCCC(C(=O)Nc3ccc4c(c3)CCC4)C2)n2ncnc2n1 (configuration not stated),-8.9% (inactive)
15,Cc1ccc(NC(=O)Cn2nc(C)c3ccccc3c2=O)cc1F,-2.5% (inactive)
16,Cc1ccc(C)n1-c1ccc(SCC(=O)O)cc1,106% (active)
17,CCOC(=O)c1ccc(NC(=O)CN(c2ccccc2OC)S(=O)(=O)c2ccccc2)cc1,-2.1% (inactive)
18,O=[N+]([O-])c1ccc(C2Nc3ccc([N+](=O)[O-])cc3C3C=CCC32)cc1 (configuration not stated),6.6% (inactive)
19,O=c1/c(=C/c2ccc(-c3ccccc3[N+](=O)[O-])o2)sc2nc3cc(Br)cnc3n12,0.3% (inactive)
20,CC1=CC(=O)C=C/C1=N\OS(=O)(=O)c1ccccc1,8.7% (inactive)
21,Oc1ccc(N=Cc2ccc(O)c(O)c2)cc1,69.4% (active) and -3.7% (inactive)
22,O=C1C(Cl)=C/C(=N\S(=O)(=O)c2ccc(Cl)cc2)C(Cl)=C1Cl,-1% (inactive)
23,Oc1c(Br)cc(Br)cc1C=Nc1ccc(Br)c2cccnc12,52.9% (active)
24,O=C1NN(c2ccccc2)C(=O)/C1=C/c1ccc([N+](=O)[O-])o1,56.6% (active)
